RTF Ca sens inh: cardiac RTF calcium desensitization; P19429+P45379; 340,000 compounds, 0.12% hits; IANBD-labeled cardiac RTF, Ca2+ fluorescence; inhibition, % at 7.15 µM;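 active means inhibition above the mean inhibition of all tested compounds plus 3 SD, cut at about 17% in these data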;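 further: assay run at fixed EC70 calcium of 1.6 mM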
cardiac RTF act: increases calcium sensitivity of human cardiac regulated thin filaments. IANBD-labeled TnC RTF fluorescence at EC20 calcium; 0% EC20 calcium, 100% full calcium. 340,000 compounds, 0.24% hits. activation, % at 7.2 µM. P19429+P45379;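 active means activation above the mean over all tested compounds plus 3 SD, cut at about 30% in these data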;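 further: rise in fluorescence read as greater calcium sensitivity of cardiac thin filaments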
Keap1 Nrf2 FP: Keap1-Nrf2 (human) interaction inhibition | inhibition, % at 9.4 µM | Keap1 Kelch-Nrf2 peptide fluorescence polarization, 1536-well | AID 504523 | 340,000 compounds, 0.15% hits; in the data active means inhibition above about 12%;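 further: human Keap1 Kelch domain with fluorescein labeled Nrf2 9mer peptide probe; higher means more block of Keap1 binding to Nrf2 peptide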
Target sequence (Q14145 whole entry, looked up, the tested form may be a part): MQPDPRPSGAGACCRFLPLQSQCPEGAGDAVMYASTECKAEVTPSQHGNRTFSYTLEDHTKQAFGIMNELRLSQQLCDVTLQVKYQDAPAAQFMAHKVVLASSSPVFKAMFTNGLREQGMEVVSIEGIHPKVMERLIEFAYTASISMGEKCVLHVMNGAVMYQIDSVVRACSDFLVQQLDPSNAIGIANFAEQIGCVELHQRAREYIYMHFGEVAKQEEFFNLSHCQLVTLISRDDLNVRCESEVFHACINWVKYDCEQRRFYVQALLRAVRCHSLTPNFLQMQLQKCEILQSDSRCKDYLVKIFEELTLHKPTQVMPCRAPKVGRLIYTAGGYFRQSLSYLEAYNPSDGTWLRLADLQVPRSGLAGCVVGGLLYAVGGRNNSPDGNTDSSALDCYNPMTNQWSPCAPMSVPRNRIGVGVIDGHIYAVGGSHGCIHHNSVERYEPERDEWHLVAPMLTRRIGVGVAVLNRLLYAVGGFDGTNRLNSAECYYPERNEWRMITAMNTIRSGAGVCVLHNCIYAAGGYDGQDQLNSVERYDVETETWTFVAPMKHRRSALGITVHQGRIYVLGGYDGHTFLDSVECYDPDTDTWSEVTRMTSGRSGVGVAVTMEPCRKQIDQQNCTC
C-LANA FP: KSHV C-LANA DNA binding inhibition | MBP-C-LANA/FAM-LBS DNA binding, fluorescence polarization | inhibition, % at 9 µM | 340,000 compounds, 0.078% hits | AID 504423;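 active means highest replicate inhibition at or above 60% at 9 µM, even if other replicates fall short; inactive means all replicates below 60% inhibition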
LANA-H2B inh: blocks KSHV LANA binding to histone H2A/H2B | cell-free LANA-H2A/H2B peptide, fluorescence polarization | 320,000 compounds, 0.6% hits | inhibition, % (no concentration beside the values) | AID 2629 | Q9QR71; in the data active means inhibition mostly above about 10%, no sharp cut-off; inactive means mostly below about 6.7%
Each line names hits and unclear results; the compound was inactive in the other large screens; ! = repeats disagree. An excerpt weighted towards active compounds, which were near 0.98% of everything screened.

COc1ccc(CCNC(=O)c2cc(C)oc2C)cc1	LANA-H2B inh 14
CC1=C([N+](=O)[O-])C(c2ccccc2C(F)(F)F)NC(=O)N1C (configuration not stated)	LANA-H2B inh 30
CCC(C(=O)NC1CC1)n1nc(C)c2c(C)n(-c3ccccc3)nc2c1=O (configuration not stated)	LANA-H2B inh 19
CCCc1nnc(NC(=O)CCN2C(=O)c3ccccc3C2=O)s1	none
Cc1ccccc1CC1(CO)CCCN(C(=O)CCCN2CCCCC2=O)C1 (configuration not stated)	LANA-H2B inh 83
Cc1cc(C(=O)N2CCC(C(N)=O)CC2)c(C)o1	none
NCCc1cnc[nH]1	LANA-H2B inh 22!
COc1ccc(NS(=O)(=O)c2ccc3c(c2)[C@H]2C=CC[C@H]2[C@@H](c2ccc(C(=O)O)cc2)N3)cc1	C-LANA FP 113
COc1cc(C2C3=C(CC(C)(C)CC3=O)Nc3ccccc3N2C(C)=O)cc(OC)c1OC (configuration not stated)	none
Cc1ccc(C2=NN(CC(=O)NCCN(CC(C)C)CC(C)C)C(=O)CC2)cc1	LANA-H2B inh 15
Cc1cc(C)nc(SCC(=O)NC(=O)c2ccccc2O)n1	cardiac RTF act 38.8
CN(CC(=O)Nc1ccccc1Cl)C(=O)COC(=O)C1=COCCO1	none
COc1cccc(CNC(=O)CC(NC(C)=O)c2ccccc2)c1 (configuration not stated)	none
Cc1c(-c2ccccc2)oc2c(C(=O)OCC(=O)Nc3ccc(C(N)=O)cc3)cccc2c1=O	LANA-H2B inh 28
COc1cc(C2C3CN(C)CC=C3C(C#N)=C(N)C2(C#N)C#N)ccc1OC(C)C (configuration not stated)	cardiac RTF act 42.2
CC(=O)c1ccc(OCC(=O)OCC(=O)Nc2sccc2C(N)=O)cc1	LANA-H2B inh 15.7
COc1cc(/C=C2\SC(=S)N(Nc3ncc(C(F)(F)F)cc3Cl)C2=O)ccc1O	none
CCc1ccccc1NC(=O)CSc1nnc(C2CC2)n1CC1CCCO1 (configuration not stated)	LANA-H2B inh 19
COc1ccc(NC(=O)CSc2nc3cccnc3n2C)cc1	LANA-H2B inh 38
CCSc1cc(N2CCCC2)nc(-c2ccc(C)cc2)n1	none
CCN1C(=O)/C(=C/C=C2\C=CN(CC)c3ccccc32)SC1=S	none
Cc1ccccc1C(=O)Nc1ccnn1C1CCN(Cc2cnn(C(C)C)c2)CC1	LANA-H2B inh 17.1
Cc1cc(C)cc(N(CCC#N)C(=O)COC(=O)C2CCN(S(=O)(=O)c3ccc(C)c(C)c3)CC2)c1	none
NC(=O)C1CCN(CCS(=O)(=O)c2ccc(Cl)cc2)CC1	none
COc1cc(Cl)c(C)cc1NC(=O)CSc1sc2c(O)cc(=O)[nH]c2c1C#N	none
COc1ccc(CCNC(=O)c2ccccc2OCc2c(C)noc2C)cc1	none
c1ccc(SCCc2ccncc2)cc1	none
O=C(COc1ccccc1)Nc1ccccc1Oc1ccccc1	none
COC(=O)Cn1cc(/C=C/c2cc[n+](C)cc2)c2ccccc21	cardiac RTF act 86.2
COC(=O)c1c(=O)n(O)c2ccc(OC)cc2[n+]1[O-]	cardiac RTF act 44, Keap1 Nrf2 FP 24, LANA-H2B inh 55
COc1ccc2c(=O)c3c(=O)n(Cc4ccco4)c(-c4ccccc4)nc3oc2c1	none
Cc1ccc(S(=O)(=O)N[C@@H](C)C(=O)N2CCC(C(=O)N3CCC[C@H]3C(=O)O)CC2)cc1	LANA-H2B inh 7.6
Nc1ccc(-c2c3ccc(=O)cc-3oc3cc(O)ccc23)c(C(=O)O)c1	cardiac RTF act active, C-LANA FP 171, LANA-H2B inh 65
CC1(C)CC(=O)C2=C(C1)OC(N)=C(C#N)C21CCN(Cc2ccccc2)CC1	cardiac RTF act 31.7
COCCCn1c(Cc2ccccc2)nnc1SCC(=O)N1CCCCC1	LANA-H2B inh 79.4
C#CCSc1nc2sc3c(c2c(=O)n1C)CCC3	none
COc1c(C)cccc1C(=O)NC(=S)Nc1ccccc1N1CCCC1	none
CC(NC(=O)CN1C(=O)NC2(CCCCCC2)C1=O)c1ccccc1 (configuration not stated)	LANA-H2B inh 78
CC1CCN(S(=O)(=O)c2nnc(NC(=O)c3cccc(Cl)c3)s2)CC1	none
C=C(C)C(=O)Nc1cccc(C2=NOC3(C2)C[C@@H](C(N)=O)N(C(=O)/C=C/C=C/C)C3)c1 (some centres not stated)	C-LANA FP 68
COc1cc(O)c(C=Nc2ccccc2NS(=O)(=O)c2ccc(C)cc2)c(OC)c1	none (no result: LANA-H2B inh)
CCCN1CCC(NC(=O)Nc2ccc([N+](=O)[O-])cc2)CC1	none
CN(C)c1ccc(/C=N/NC(N)=S)cc1[N+](=O)[O-]	LANA-H2B inh 25
Cn1c(=O)cc(OCC(=O)NCc2cccs2)c2ccccc21	none
CCN(C(=O)CSc1nnc(-c2cccc(F)c2)n1N)c1c(N)n(Cc2ccccc2)c(=O)[nH]c1=O	none (no result: LANA-H2B inh)
O=C(/C=C/Nc1ccc(S(=O)(=O)Nc2ncccn2)cc1)c1ccc(Cl)c(Cl)c1	Keap1 Nrf2 FP 15
COc1ccccc1N(CC(=O)Nc1ccccc1C(=O)N1CCOCC1)S(C)(=O)=O	none
O=C(CCc1ccccc1)Nc1ccccc1C(F)(F)F	LANA-H2B inh 31.7
Cc1ccccc1C1CC(=O)Oc2cc(O)ccc21 (configuration not stated)	cardiac RTF act 38.9 (no result: LANA-H2B inh)
NC(=O)NC(CC(=O)NCCc1ccccn1)c1ccccc1Cl (configuration not stated)	LANA-H2B inh 15.0
COc1ccc(/C=C2\SC(=Nc3ccccc3)NC2=O)cc1	none (no result: RTF Ca sens inh, cardiac RTF act, Keap1 Nrf2 FP, C-LANA FP)
Cc1cc(-c2nn(-c3ccccc3F)cc2CN2CCC(O)CC2)c(C)s1	LANA-H2B inh 33.5
Cc1cc(C(=O)N2CCCC2C(=O)O)c(C)o1 (configuration not stated)	LANA-H2B inh 17.8
CCc1nnc(NC(=O)CN2CCN(c3ccccc3F)CC2)s1	none
Oc1c(N=NC(=S)Nc2ccccc2F)c2ccccc2n1Cc1ccccc1F	none
Cc1cccc(NC(=O)c2sc(NC(=O)COc3ccccc3)c(C#N)c2C)c1C	none
O=S(=O)(NC1CC1)c1ccc(S(=O)(=O)N2CCC3(CC2)OCCO3)cc1	LANA-H2B inh 19
CC(C)=CC(=O)N1CCC(N2CCC(C(=O)NCC3CCCO3)CC2)CC1 (configuration not stated)	none
Cc1ccc(S(=O)(=O)NCCCNS(C)(=O)=O)cc1	none
COc1cc(C=CC(=O)OCC=Cc2ccc3c(c2)OCO3)cc(OC)c1OC	none (no result: LANA-H2B inh)
CC(Sc1nnc(-c2ccncc2)n1C)C(=O)NCC1CCCO1 (configuration not stated)	none
COCCCn1c(C)cc(C(=O)CN2c3cccc4cccc(c34)S2(=O)=O)c1C	none
O=C(NCCc1nc2ccccc2[nH]1)/C(=C/c1ccco1)NC(=O)c1ccccc1Br	LANA-H2B inh 14
C=CCC[C@@H](Cc1ccc(F)cc1)C(=O)OC[C@@H](Cc1c[nH]c2ccccc12)NC(=O)[C@@H](CC=C)CC(=O)N(CCO)Cc1ccccc1	LANA-H2B inh active
OC(CNCc1ccccc1)COCc1ccc(Cl)cc1 (configuration not stated)	none
c1ccc(-c2nnc(CN3CCC4(CC3)OCCO4)o2)cc1	none
